# Laboratory results from PubChem BioAssay (NCI).
# The panel holds about 83,000 compounds, 20% with a hit somewhere; the sample as a whole holds those more often.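 Plates (96-well) were seeded with cells, treated with compound at one concentration, and incubated for 48 hours before percent growth was determined.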 Values without a mark were called inactive. Active and inactive are the calls of the source. How the source made its calls: active means growth percent below 10; inactive means the rest.
# Legend:
# Assay in all cases: NCI-60 one-dose screen, 48 h (100 = growth as untreated, 0 = no growth, -100 = all killed)
# Conditions in all cases: 10 µM unless noted
# NCI-H23 lung = test system: NCI-H23 lung
# NCI-H226 lung = test system: NCI-H226 lung
# NCI-H322M lung = test system: NCI-H322M lung
# HOP-62 NSCLC = test system: HOP-62 NSCLC
# NCI-H460 lung = test system: NCI-H460 lung
# HOP-92 NSCLC = test system: HOP-92 NSCLC
# NCI-H522 lung = test system: NCI-H522 lung
# A549/ATCC NSCLC = test system: A549/ATCC NSCLC
# 786-0 renal = test system: 786-0 renal
# COLO 205 colon = test system: COLO 205 colon
SMILES,growth (NCI-H23 lung),growth (NCI-H226 lung),growth (NCI-H322M lung),growth (HOP-62 NSCLC),growth (NCI-H460 lung),growth (HOP-92 NSCLC),growth (NCI-H522 lung),growth (A549/ATCC NSCLC),growth (786-0 renal),growth (COLO 205 colon)
Cc1nc2c(-c3cnc(N)nc3)nc(N3CCOCC3)nc2n1C(C)C,16.5%,-1.05% (active),-5.38% (active),-12.7% (active),12.2%,-17.2% (active),4.22% (active),-1.09% (active),-8.16% (active),-2.93% (active)
NC(=O)c1noc(C(=O)c2ccccc2)c1N,101%,89.8%,104%,114%,102%,107%,80.4%,89.1%,97.9%,111%
CCCCCCCCCCCCCCCCOc1ccc(S(=O)(=O)N(C)C)cc1[N+](=O)[O-],97.4%,104%,103%,49.2%,118%,46.2%,94.5%,98.7%,67.3%,114%
C#CC[C@@H]1C[C@]2(C)[C@H]3CC=C4[C@H]5[C@@H](C)[C@H](C)CC[C@]5(C(=O)NCCCCCCCCN)CC[C@@]4(C)[C@]3(C)CC[C@H]2C(C)(C)[C@H]1OC(C)=O,79.3%,94.6%,80.4%,104%,-63.8% (active),53.1%,-1.25% (active),46.5%,80.6%,-23.4% (active)
N#CC1=C(N)Oc2nc[nH]c(=O)c2C1c1cccs1 (stereo not given),110%,89%,105%,105%,106%,102%,97.6%,95.7%,103%,106%
COc1cc(CN2CCO[C@H](COc3cccc(F)c3)C2)ccc1Cl,48.8%,59.7%,73.3%,33.4%,24.8%,48.6%,30.7%,29.3%,52%,12.5%
CCOC(=O)c1ccccc1SC(C[N+](=O)[O-])c1ccccc1 (stereo not given),99.1%,86.2%,116%,118%,107%,90.5%,88.8%,78.7%,98.7%,102%
CC(C)CC(NC(=O)OCC1c2ccccc2-c2ccccc21)C(=O)O (stereo not given),101%,102%,101%,103%,115%,96.2%,96.6%,95.1%,98%,111%
O=C(C=P(c1ccccc1)(c1ccccc1)c1ccccc1)CCl,-23.2% (active),-70.7% (active),10.3%,13.9%,-11.9% (active),-51.7% (active),-77.7% (active),23.1%,-75.8% (active),-53.9% (active)
FC(F)(F)c1ccc(/C=N/Nc2nnc3n2N=C(c2ccc(Cl)cc2)CS3)cc1,64.8%,20.7%,60.9%,16.4%,43.9%,3.52% (active),58.1%,51.7%,27.6%,89.3%
CN(C)c1ccc(/C=N/Nc2nnc3n2N=C(c2ccc(Cl)cc2)CS3)cc1,102%,85%,102%,104%,93.4%,94.5%,87.5%,81.3%,88.1%,105%
CNCc1ccccc1CN(CC(=O)Nc1ccc2c(c1)CC1(C2)C(=O)Nc2ncccc21)C(=O)C(C)(C)C (stereo not given),103%,95%,100%,102%,106%,104%,93.5%,103%,107%,102%
Clc1ccc(-c2nc(Br)cn3ccnc23)cc1,85.5%,74.6%,93%,84.3%,91.5%,53.6%,84.6%,104%,97.7%,94.5%
CC(CN1CCN(C)CC1)CN1c2ccccc2Sc2ccc(C(F)(F)F)cc21 (stereo not given),74.3%,81.8%,80%,85.6%,0.601% (active),39.7%,43.8%,41.2%,52.2%,-68% (active)
Cc1cc2nc3c(=O)[nH]c(=O)nc-3n(CC=O)c2cc1C,108%,91%,110%,106%,106%,293%,107%,115%,105%,128%
COc1ccc(/C(=C\c2ccc3c(c2)OCO3)C(=O)Nc2nc3ccccc3s2)cc1,106%,97.6%,94.4%,95.5%,110%,104%,81.5%,93.9%,97.2%,110%
O=c1cc(N2CCOCC2)oc2c(-c3ccc4c(c3)OCCO4)csc12,31.9%,11.6%,19.8%,15.5%,22%,11.9%,28.8%,12.9%,9.88% (active),5.88% (active)
CSC1=NC(=Nc2c(C)cccc2C)C2(CCC(C(C)(C)C)CC2)N1c1ccc(Cl)cc1 (stereo not given),48.6%,48.6%,64.8%,42%,16%,62.7%,48.2%,30.5%,51.1%,40.8%
Nc1nonc1-c1nc2ccccc2n1Cc1ccc(F)cc1,70.6%,69.3%,69.8%,56.7%,49.3%,65%,4.81% (active),39.1%,76.4%,42.8%
ClCc1cccc(CSc2ncnc3c2ncn3Cc2cccc(CCl)c2)c1,33.9%,-54.8% (active),101%,-38.8% (active),36.7%,99.3%,-69.8% (active),88.7%,13%,26.3%
CCOC(CN1CCN(CC(C)C(=O)c2ccccc2)CC1)c1ccccc1 (stereo not given),112%,91.2%,95.5%,104%,99.7%,97.5%,73.9%,96.5%,106%,107%
CCCCn1c(C)nc2ccc(Nc3nc(Cl)nc4nc[nH]c34)cc21,75.3%,62.4%,82.5%,66.1%,70.9%,-11.2% (active),73.2%,81.4%,55.4%,86.8%
C/C(=N\OC(=O)Nc1cccc(Cl)c1)c1ccccc1,106%,92.1%,97.6%,95.8%,105%,132%,91.9%,89.2%,99.4%,117%
COC1CC(N)C2OC(c3ccccc3)OCC2O1 (stereo not given),103%,104%,107%,114%,103%,136%,98.7%,97.9%,103%,113%
O=NN(CC(=O)NNc1ccccc1)CC(=O)NNc1ccccc1,103%,85.9%,85%,87.8%,66.2%,88.5%,52%,65.9%,90.9%,68.6%
